Experimental data taken from PubChem BioAssay (NCATS).
Records with an inconclusive call do not appear. Values without a mark were called inactive. The call rests on the fitted dose curve; in most records, active means well fitted inhibition curve with a large enough effect; inconclusive means small, poorly fitted or top-dose-only effect; inactive means flat fitted curve, though single readings scatter.

assay: qHTS to identify inhibitors of the type 1 interferon - major histocompatibility complex class I in skeletal muscle: primary screen against the NCATS Pharmaceutical Collection (AID 1347407); settings: human skeletal muscle cells, IFN-b-induced MHC-I HiBiT luminescence, 24 h; series mostly up to 45.9 µM; activity change, negative = inhibition: at the top concentration;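 further: luminescence of HiBiT knocked into endogenous HLA-B as interferon-induced MHC class I level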
How it was run: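 A qHTS format is used: 8-point, 1:5 compound series with 46 uM top final concentration, applied alongside 4 ng/ml IFN-beta to HLA-B*08:01-HiBiT knock-in myoblasts. Luminescence is measured after 24 h treatment.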
On the % scale 0 is the no-effect control and ±100 the full control effect.

Row | SMILES | activity change, negative = inhibition
1 | N[C@@H](Cc1ccc(O)cc1)C(=O)O | -1.9% [at 9.18 µM]
2 | C[N+](C)(C)CC[N+]1(C)Cc2c(Cl)c(Cl)c(Cl)c(Cl)c2C1 | -15.1%
3 | C1CCN2C[C@@H]3C[C@@H](CN4CCCC[C@@H]34)[C@H]2C1 | 1.05%
4 | CC(=O)SC[C@@H](Cc1ccccc1)C(=O)NCC(=O)OCc1ccccc1 | 27.7%
5 | C[C@@H](N)C(=O)O | 0.165%
6 | CN1CCN(C(=O)C2CCCCC2)CC1 | 9.96%
7 | Cc1c(Cn2ccnc2)c2ccccc2n1CCC(=O)O | 8.92%
8 | Cc1cccc(Nc2ccccc2C(=O)O)c1C | -8.29%
9 | O=C1c2ccccc2C(=O)C1c1ccc(Br)cc1 | -26%
10 | O=C(O)CCC(=O)O | -11.3%
11 | CCCCCC(N)=O | -7.02%
12 | C[C@H]1COc2c(C3(N)CC3)c(F)cc3c(=O)c(C(=O)O)cn1c23 | -2.01%
13 | O=C(O)CNC(=O)c1ccccc1I | -1.12%
14 | Cn1c([N+](=O)[O-])cnc1COC(N)=O | -1.57%
15 | Cc1ccc2c(c1)c1c3n2CCNC3CCC1 (configuration not stated) | -3.5%
16 | Cc1ccc(C(C)C)c(O)c1 | 21.1%
17 | O=C(O)Cc1ccc(CCNS(=O)(=O)c2ccc(Cl)cc2)cc1 | -0.541%
18 | CC[C@]12CCCN3CCc4c(n(c5ccccc45)[C@@](O)(C(=O)OC)C1)[C@@H]32 | -16.9%
19 | CC(CSC(=O)c1ccccc1)C(=O)N1C[C@@H](Sc2ccccc2)C[C@H]1C(=O)O (some centres not stated) | 0.115% [at 19 µM]

Row | SMILES | activity change, negative = inhibition
20 | Cc1c(N(C)C)c(=O)n(-c2ccccc2)n1C | -14.7%
21 | COc1ccc2cc(CCC(C)=O)ccc2c1 | -0.324%
22 | C/C=C/C(=O)N(CC)c1ccccc1C | -2.73%
23 | CCCCCCCCCCCCCCCCC(C(=O)O)C(O)(CC(=O)O)C(=O)O (configuration not stated) | -12.3%
24 | O=c1[nH]c2cc(C(F)(F)F)c(N3CCOCC3)cc2n(CP(=O)(O)O)c1=O | -2.24%
25 | Cc1c(I)c(=O)n(-c2ccccc2)n1C | -1.78%
26 | CC(=O)N[C@H]1[C@H]([C@H](O)[C@H](O)CO)OC(C(=O)O)=C[C@@H]1N=C(N)N | 0.279%
27 | C/C(=C(\CCO)SS/C(CCO)=C(\C)N(C=O)Cc1cnc(C)nc1N)N(C=O)Cc1cnc(C)nc1N | -0.349%
28 | Cc1cc(OI)c(C(C)C)cc1-c1cc(C(C)C)c(OI)cc1C | 21.7%
29 | OCCN1C[C@H](O)[C@@H](O)[C@H](O)[C@H]1CO | 5.14%
30 | COC(=O)c1ccccc1C(=O)c1ccc(OCCN2CCCCC2)cc1 | 38.5%
31 | OCc1ccc(Cl)cc1Cl | 3.66%
32 | Cc1ccsc1C(=CCCN1CCC[C@@H](C(=O)O)C1)c1sccc1C | 7.99%
33 | CC(=O)Oc1cccc(O)c1 | 1.64%
34 | O=C(O)[C@@H]1[C@H]2C[C@H]3c4[nH]c5ccccc5c4CCN3C[C@@H]2CC[C@@H]1O | -2.19%
35 | NC(=O)N[C@@H](CCC(=O)O)C(=O)O | 5.29%
36 | Cc1cc(C)c(NC(=O)CN(CC(=O)O)CC(=O)O)c(C)c1Br | 3.29%
37 | CC(C)(C)NCC(O)COc1cccc2c1CCC(=O)N2 (configuration not stated) | -6.58%
